From PubChem BioAssay AID1159580 (chemical genetic matrix, 2015)
The campaign covered roughly 5,500 compounds. About 2,000 (36%) were called active. Not shown: some 18% with an inconclusive outcome. Cut-off read from the data, not from the text of the source: active = normalized growth mostly below about 0.91 (no sharp cut-off); inconclusive = no clear call, values can overlap the other calls; inactive = mostly above about 0.92. The list shows a part of the results.

Assay: chemical genetic growth profiling, strain panel (AID 1159580);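 note: tested at 20 µM; growth read once vehicle control cultures reached saturation at 30 °C; 1 = growth at the plate median or of vehicle wells; lower values mean less growth of the strain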
Settings: S. cerevisiae deletion strains, growth OD

Measured: normalized growth

CC(C)(C)c1csc(NC(=O)c2ccc(Cl)cc2Cl)n1
inactive: locus YAR019C, strain CDC15, active compounds read low 0.974 | locus YBL105C, strain PKC1, active compounds read low 0.976 | locus YBR135W, strain CKS1, active compounds read low 0.981 | locus YBR136W, strain MEC1, active compounds read low 0.971 | locus YBR160W, strain CDC28, active compounds read low 0.983 | locus YDL017W, strain CDC7, active compounds read low 0.973 | locus YDL028C, strain MPS1, active compounds read low 0.978 | locus YDL101C, strain DUN1, active compounds read low 0.962 | locus YDL108W, strain KIN28, active compounds read low 0.98 | locus YDL132W, strain cdc53, active compounds read low 0.978 | locus YDL214C, strain PRR2, active compounds read low 0.919 | locus YDR052C, strain DBF4, active compounds read low 0.991 | locus YDR054C, strain cdc34, active compounds read low 0.961 | locus YDR226W, strain ADK1, active compounds read low 0.97 | locus YDR477W, strain SNF1, active compounds read low 0.963 | locus YER123W, strain YCK3, active compounds read low 0.95 | locus YER133W, strain GLC7, active compounds read low 0.94 | locus YFL009W, strain cdc4, active compounds read low 0.966 | locus YFL029C, strain CAK1, active compounds read low 0.973 | locus YFR003C, strain YPI1, active compounds read low 0.964 | locus YFR019W, strain FAB1, active compounds read low 0.972 | locus YFR028C, strain CDC14, active compounds read low 0.975 | locus YGR040W, strain KSS1, active compounds read low 0.954 | locus YGR052W, strain FMP48, active compounds read low 0.938 | locus YGR092W, strain DBF2, active compounds read low 0.93 | locus YHR030C, strain SLT2, active compounds read low 0.867 | locus YHR079C, strain IRE1, active compounds read low 0.819 | locus YHR082C, strain KSP1, active compounds read low 0.98 | locus YHR205W, strain SCH9, active compounds read low 0.805 | locus YIL147C, strain SLN1, active compounds read low 0.973 | locus YJL095W, strain BCK1, active compounds read low 0.785 | locus YJL128C, strain PBS2, active compounds read low 0.864 | locus YJL157C, strain FAR1, active compounds read low 0.964 | locus YJR016C, strain ILV3, active compounds read low 0.978 | locus YJR066W, strain TOR1 (second series), active compounds read low 0.976 | locus YJR066W, strain TOR1, active compounds read low 0.993 | locus YKL048C, strain ELM1, active compounds read low 0.938 | locus YKL067W, strain YNK1, active compounds read low 0.939 | locus YKL101W, strain HSL1, active compounds read low 0.901 | locus YKL193C, strain SDS22, active compounds read low 0.958 | locus YKL203C, strain TOR2, active compounds read low 1.01 | locus YLR133W, strain CKI1, active compounds read low 0.968 | locus YLR403W, strain SFP1, active compounds read low 0.913 | locus YML070W, strain DAK1, active compounds read low 0.9 | locus YMR001C, strain CDC5, active compounds read low 0.972 | locus YMR205C, strain PFK2 (second series), active compounds read low 0.931 | locus YMR277W, strain FCP1, active compounds read low 0.97 | locus YNL006W, strain LST8, active compounds read low 0.98 | locus YNL020C, strain ARK1, active compounds read low 0.943 | locus YNL161W, strain CBK1, active compounds read low 0.974 | locus YNL183C, strain NPR1, active compounds read low 0.953 | locus YNL207W, strain RIO2, active compounds read low 0.967 | locus YNL222W, strain SSU72, active compounds read low 0.961 | locus YNL307C, strain MCK1 (second series), active compounds read low 0.91 | locus YOL078W, strain AVO1, active compounds read low 0.969 | locus YOL136C, strain PFK27, active compounds read low 0.917 | locus YOR061W, strain CKA2, active compounds read low 0.956 | locus YOR119C, strain RIO1, active compounds read low 1.01 | locus YOR231W, strain MKK1, active compounds read low 0.898 | locus YOR329C, strain SCD5, active compounds read low 0.975 | locus YPL031C, strain PHO85, active compounds read low 0.948 | locus YPL153C, strain RAD53, active compounds read low 0.946 | locus YPL204W, strain HRR25, active compounds read low 0.966 | locus YPL209C, strain IPL1, active compounds read low 0.982 | locus YPR025C, strain CCL1, active compounds read low 0.977 | locus YPR106W, strain ISR1, active compounds read low 0.958 | locus YPR111W, strain DBF20, active compounds read low 0.946 | strain NNK1, active compounds read low 0.938 | strain TSCII, active compounds read low 0.972
active: locus YLR113W, strain HOG1, active compounds read low 0.716 | locus YPL256C, strain CLN2, active compounds read low 0.843

Cc1cc(NC(=O)Nc2ccc3c(ccn3C)c2)sn1
inactive: locus YAL040C, strain CLN3, active compounds read low 0.993 | locus YDR363W, strain ESC2, active compounds read low 1.02 | locus YER002W, strain NOP16, active compounds read low 0.992 | locus YGR078C, strain PAC10, active compounds read low 0.999 | locus YGR229C, strain SMI1, active compounds read low 1 | locus YJR075W, strain HOC1, active compounds read low 1 | locus YMR263W, strain SAP30, active compounds read low 0.968 | locus YMR307W, strain GAS1, active compounds read low 0.996 | locus YNL153C, strain GIM3, active compounds read low 1.04 | locus YNL175C, strain NOP13, active compounds read low 1.02 | locus YNL197C, strain WHI3, active compounds read low 0.983 | locus YNL224C, strain SQS1, active compounds read low 0.996 | locus YOR083W, strain WHI5 (second series), active compounds read low 1.01 | locus YPL241C, strain CIN2, active compounds read low 0.992
